The results in this text go back to PubChem BioAssay AID488969 (Vanderbilt High Throughput Screening Facility, 2010).

In all, about 110,000 compounds were measured (“z-score”: median about -0.1, highest 2% from about 2 on). This excerpt belongs to a sample that is enriched for the highest values. The source made the active and inactive calls.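 The calls were made as follows: active = z-score in the third read window above 3 or below -3; inactive = the rest.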

Chain of Metabotropic glutamate receptor 8 (Rattus norvegicus) (P70579 whole entry, looked up): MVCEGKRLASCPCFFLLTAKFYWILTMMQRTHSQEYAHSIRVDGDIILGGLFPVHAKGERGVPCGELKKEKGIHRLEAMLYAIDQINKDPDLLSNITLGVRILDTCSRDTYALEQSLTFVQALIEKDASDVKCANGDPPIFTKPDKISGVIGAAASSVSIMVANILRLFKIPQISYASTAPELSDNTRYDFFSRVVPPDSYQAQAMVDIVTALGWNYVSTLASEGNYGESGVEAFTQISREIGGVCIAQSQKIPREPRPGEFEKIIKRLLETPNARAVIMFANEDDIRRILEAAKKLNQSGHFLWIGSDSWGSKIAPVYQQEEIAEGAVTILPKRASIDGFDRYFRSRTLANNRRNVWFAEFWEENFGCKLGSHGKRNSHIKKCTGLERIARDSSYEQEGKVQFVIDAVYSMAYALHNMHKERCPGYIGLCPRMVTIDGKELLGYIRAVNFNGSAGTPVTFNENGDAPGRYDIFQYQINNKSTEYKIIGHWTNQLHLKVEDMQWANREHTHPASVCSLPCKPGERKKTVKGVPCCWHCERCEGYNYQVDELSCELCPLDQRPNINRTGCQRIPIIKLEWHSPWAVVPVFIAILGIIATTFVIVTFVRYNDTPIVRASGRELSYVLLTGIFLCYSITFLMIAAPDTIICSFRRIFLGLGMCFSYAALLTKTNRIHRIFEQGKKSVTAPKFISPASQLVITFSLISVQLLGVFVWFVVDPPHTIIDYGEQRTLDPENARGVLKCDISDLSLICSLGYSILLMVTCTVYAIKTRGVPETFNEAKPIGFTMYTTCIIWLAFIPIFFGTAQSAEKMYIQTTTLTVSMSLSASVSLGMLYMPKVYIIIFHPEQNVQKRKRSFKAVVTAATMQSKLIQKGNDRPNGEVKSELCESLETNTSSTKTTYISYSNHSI

This experiment concerns the target Metabotropic glutamate receptor 8 (Rattus norvegicus) (UniProt P70579). Put plainly: rat mGluR8 modulators via GIRK flux, primary screen, cell-based, thallium flux, HTS (AID 488969). Conditions: HEK293 rat mGluR8, GIRK (G protein-gated inwardly rectifying potassium channel) thallium flux, FluoZin2; at 10 µM; stronger effect = higher value; submaximal glutamate (EC20) added with thallium.
For `CSc1nc(N2CCCC2)c2c(c1C#N)CC(C)(C)OC2`, the z-score is -0.933.
Molecule `Cc1cc(N2CCOCC2)nc2ccc(NC(=O)CCC(=O)N3CCCC(C)C3)cc12` (stereo unspecified) had a z-score of 2.7.
For the molecule `O=C(CSc1nc2ccccc2c(=O)n1-c1ccccc1)N1CCCC1`, the z-score is -0.689.
In the case of `CSC1=N/C(=C\c2ccc(Br)o2)C(=O)S1`, the z-score was 3.73 (active).
`CC1CCc2c(sc(NC(=O)CN3CCN(C(=O)c4ccco4)CC3)c2C#N)C1` (stereo unspecified) gave a z-score of 0.101.
`O=c1[nH]c2ccc(Cl)cc2c(-c2ccccc2)c1N1CCN(CCO)CC1` gave a z-score of 0.464.
Consider `CCCCNC(=O)Nc1ccccc1C(=O)NCc1ccco1`, for which the z-score was 0.486.
In turn, `O=C(Nc1ccccc1)Nc1ccccn1` had a z-score of 0.139.
The value for `COc1ccccc1N1CCN(C(=O)c2ccc(CN3CCc4ccccc4C3)cc2)CC1` was -0.0526.
The value for `Cc1ccc(-n2c(-c3ccccc3)n[nH]c2=S)cc1` was 0.357; that for `CCc1cccc(Nc2c([N+](=O)[O-])cc(C(=O)N3CC(=O)Nc4ccccc43)cc2[N+](=O)[O-])c1` was -1.1; that for `Cc1cc(C(=O)CSc2n[nH]c(N)n2)c(C)n1-c1cccc(F)c1` was -1.69.
In turn, `C/C(CCC12CC3CC(CC(C3)C1)C2)=N\NC(N)=S` had a z-score of -0.636.
Next, `C/C(=N\NC(=S)Nc1ccc(F)cc1)c1ccc2c(c1)OCCO2`: 6.87 (active); `COc1cccc(OCC(=O)NNC(=O)c2ccc(-c3ccccc3)cc2)c1`: 0.902; `O=C(CN1C(=O)c2ccccc2C1=O)NCCc1c[nH]c2ccccc12`: -0.164.
On to `O=C(O)c1ccc(F)c(S(=O)(=O)Nc2ccccc2Cl)c1`, for which the z-score was -0.11.
`COc1ccccc1NC(=O)CS(=O)(=O)c1cccc2nsnc12` had a z-score of 1.99.
`Clc1cccc(-c2cc3nc4c(c(N5CCN(c6cnccn6)CC5)n3n2)CCCC4)c1` returned a z-score of -0.109.
The value for `O=C1CCCc2sccc2N1` was -0.164; that for `O=C1CC(SCc2nc3ccccc3[nH]2)C(=O)N1c1ccc(F)cc1` (stereo unspecified) was 0.0187; that for `NC(=O)C1CCN(Cc2nc3ccccc3c(=O)[nH]2)CC1` was -0.276.
As to `Nc1nnc(SCC(=O)c2ccco2)s1`, the z-score stood at -0.0604.
Next, `Cc1c([N+](=O)[O-])cc(C(=O)Oc2ccc(Br)cc2C(=S)N2CCCCC2)cc1[N+](=O)[O-]`: 3.58 (active); `CCOC(=O)c1c(NC(=O)c2cccs2)sc(CC)c1-c1cccs1`: -0.275.
Regarding `Cc1cccc(C(=O)NC(=S)NNC(=O)Cc2ccccc2)c1`, the z-score amounted to 1.8.
For `O=C(COc1ccc(Cl)cc1Cl)NC(=S)N1CCCc2ccccc21`, the z-score is 13.2 (active).
Next, `COc1ccc(N2CCc3c(C)nc4c(OC)cc(OC)cc4c32)c(OC)c1`: 0.775; `Cc1ccccc1OCC(O)Cn1c(=N)n(CCN2CCOCC2)c2ccccc21` (stereo unspecified): 1.12.
The value for `Cc1cccc(C(=O)NCC2CCCO2)c1` (stereo unspecified) was 2.21; that for `Cc1ccc(/C=C(\C#N)C(=O)Nc2c(C)cccc2C)s1` was -0.0444; that for `CC(C)(C)C1CC=C2C(C#N)=C(N)C(C#N)(C#N)C(c3cccs3)C2C1` (stereo unspecified) was 0.0392.
The value for `CCCCC(=O)Nc1ccc(Br)cc1C(=O)O` was -0.24; that for `COC(=O)c1cc(OC)c(OC)cc1NC(=O)Nc1ccc(OC)cc1` was -0.0386; that for `COc1ccc(N2CCN(C(=O)c3cn(C4CCCC4)c(=O)c4c3c3ccccc3n4C)CC2)cc1` was -0.454.
Take `C=C(Br)Cn1c(CC(C)C)nc2ccccc21`: the z-score is -0.262.
Consider `O=C1CC(c2ccncc2)c2cc3c(cc2N1)OCCO3` (stereo unspecified), for which the z-score was 7.59 (active).
In turn, `COc1ccc(S(=O)(=O)N(Cc2nc3ccccc3c(=O)[nH]2)C2CCCC2)cc1` gave a z-score of 2.49.
The value for `O=c1/c(=C\c2cccnc2)sc2nc3ccccc3n12` was -0.0361; that for `CC(C)Oc1ccc(/C(O)=C2/C(=O)C(=O)N(CCCn3ccnc3)C2c2cccnc2)cc1` (stereo unspecified) was -0.0218.
Next, `COc1ccc(NC2=NC(=S)N(c3cccc(C)c3)C23CCCCC3)cc1`: 1.22.
